# Results reported in PubChem BioAssay (NCI).
# The panel holds about 83,000 compounds, 20% with a hit somewhere; the sample as a whole holds those more often.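 Negative percent growth values reflect cell death: -40 means 40% of the cells present at the start died, and -100 means all died.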 Values without a mark were called inactive. The source made the active and inactive calls. The calls were made as follows: active = growth percent below 10; inactive = the rest.
# Experiments:
# Assay in all cases: NCI-60 one-dose screen, 48 h (100 = growth as untreated, 0 = no growth, -100 = all killed)
# Conditions in all cases: 10 µM unless noted
# NCI-H23 lung = test system: NCI-H23 lung
# NCI-H226 lung = test system: NCI-H226 lung
# NCI-H322M lung = test system: NCI-H322M lung
# HOP-62 NSCLC = test system: HOP-62 NSCLC
# NCI-H460 lung = test system: NCI-H460 lung
# NCI-H522 lung = test system: NCI-H522 lung
# A549/ATCC NSCLC = test system: A549/ATCC NSCLC
# 786-0 renal = test system: 786-0 renal
# COLO 205 colon = test system: COLO 205 colon
Compound,growth (NCI-H23 lung),growth (NCI-H226 lung),growth (NCI-H322M lung),growth (HOP-62 NSCLC),growth (NCI-H460 lung),growth (NCI-H522 lung),growth (A549/ATCC NSCLC),growth (786-0 renal),growth (COLO 205 colon)
CC(=O)NC(C)(C)C(=O)N[C@@H](C)C(=O)NC(C)(C)C(=O)N[C@@H](C)C(=O)NC(C)(C)C(=O)N[C@@H](C)C(=O)N[C@@H](CCC(N)=O)C(=O)NC(C)(C)C(=O)N[C@H](C(=O)NC(C)(C)C(=O)NCC(=O)N[C@@H](CC(C)C)C(=O)NC(C)(C)C(=O)N1CCC[C@H]1C(=O)N[C@H](C(=O)NC(C)(C)C(=O)NC(C)(C)C(=O)N[C@@H](CCC(N)=O)C(=O)N[C@@H](CCC(N)=O)C(=O)N[C@H](CO)CC1CCCCC1)C(C)C)C(C)C,21.6% [5 µM],35% [5 µM],94.2% [5 µM],46.3% [5 µM],45.1% [5 µM],6.15% [5 µM] (active),48.1% [5 µM],78.6% [5 µM],-12% [5 µM] (active)
C#CCOc1ccc(/C=N/Nc2nc(-c3cc(Cl)ccc3Cl)cs2)cc1,75.3%,77.2%,105%,104%,96.8%,84.3%,103%,107%,105%
O=C(Cn1cc(CN2C(=O)c3ccc([N+](=O)[O-])cc3C2=O)nn1)Nc1ccc(F)cc1Cl,98%,101%,100%,109%,106%,93.1%,99.1%,93.9%,110%
O=C(Cn1cc(CN2C(=O)c3ccc([N+](=O)[O-])cc3C2=O)nn1)Nc1ccccc1Br,98.1%,104%,98.2%,109%,108%,102%,108%,107%,117%
CC(C)(C)OC(=O)N1CCN(S(=O)(=O)/N=C2\NC(=O)NC2=C(Cl)Cl)CC1,91.8%,105%,98.9%,105%,101%,-52.4% (active),103%,101%,86.3%
CC(C)C[C@H]1C(=O)O[C@H](C(C)C)C(=O)N(C)[C@@H](C(C)C)C(=O)O[C@H](C(C)C)C(=O)N(C)[C@@H](C(C)C)C(=O)O[C@H](C(C)C)C(=O)N1C,6.64% (active),20.5%,13.3%,14.7%,8.47% (active),1.72% (active),12.6%,23.3%,-89% (active)
O=C(/C=C/c1cccc(O)c1)c1ccc(O)cc1,72%,103%,88.5%,79.9%,92.8%,65.6%,90.1%,85%,120%
COc1ccc(/C(C)=C(\c2ccc(Cl)cc2)c2ccc(OCCN)cc2)cc1,82.2%,92%,79.3%,106%,60.8%,102%,88.9%,81.7%,32.6%
O=C(O)c1ccc(-n2cc(CNc3ccc(F)cc3)c(-c3ccc(C(F)(F)F)cc3)n2)cc1,93.3%,88.8%,89.9%,81.3%,84.4%,93.8%,74%,105%,103%
COc1ccc(-c2nc3cc(Cl)c(Cl)cc3n2CC(=O)N=Nc2c(O)[nH]c3ccc(Cl)cc23)cc1,21.2%,-8.97% (active),46.1%,0.657% (active),16.9%,37.6%,18.5%,24.7%,-3.46% (active)
Cc1cc(NS(=O)(=O)c2ccc(-c3cnc(C4CC4)o3)cc2)ccc1I,37.7%,57.8%,45.8%,43.8%,22.2%,30.6%,48.1%,46.3%,22.9%
Cn1cc(-c2nn3cc(-c4ccncc4)nc3s2)c2cc(Cl)ccc21,44.5%,86.1%,78.3%,67.4%,51.5%,46%,64%,89.1%,31.9%
C#C[C@]1(O)CC[C@H]2[C@@H]3CC=C4c5sc(Nc6cc(OC)ccc6OC)nc5CC[C@]4(C)[C@H]3CC[C@@]21C,33.9%,60.4%,62.2%,41.2%,26.6%,63.8%,38%,-2.79% (active),18.5%
C=CCn1c(SCC(=O)Nc2cccc(C(=O)/C=C/c3cccc([N+](=O)[O-])c3)c2)nc2ccccc2c1=O,89.3%,83.6%,95.4%,108%,93.4%,89.3%,94.1%,94.8%,117%
Cc1csc(Nc2cccc(Nc3nc(C)cs3)c2)n1,58.4%,85%,96.2%,98.8%,76.5%,73.3%,88%,94.5%,87.2%
CC1=C2C(=C[C@@](C)(COS(N)(=O)=O)[C@@H]2O)C(=O)[C@](C)(O)C12CC2,23.6%,85.8%,74.4%,45.7%,7.04% (active),70.5%,21.2%,79.4%,47.7%
CC[C@@](C)(NC(=O)C(C)(C)NC(=O)[C@@H](NC(=O)[C@@H]1CCCN1C(=O)C(C)(C)NC(=O)[C@H](CC(C)C)NC(=O)CNC(=O)C(C)(C)NC(=O)[C@@H](NC(=O)C(C)(C)NC(=O)[C@H](CCC(N)=O)NC(=O)[C@H](C)NC(=O)C(C)(C)NC(=O)[C@H](C)NC(=O)C(C)(C)NC(=O)[C@@H]1CCCN1C(=O)C(C)(C)NC(C)=O)C(C)C)C(C)C)C(=O)N[C@@H](CCC(N)=O)C(=O)N[C@@H](CCC(N)=O)C(=O)N[C@H](CO)Cc1ccccc1,14.9% [4.25 µM],61.3% [4.25 µM],58.4% [4.25 µM],51.9% [4.25 µM],39.4% [4.25 µM],-1.04% [4.25 µM] (active),50.1% [4.25 µM],77.2% [4.25 µM],-12.5% [4.25 µM] (active)
COc1ccc2c(C3=C(c4c[nH]c5ccccc45)C(=O)N(O)C3=O)coc2c1,93%,74.9%,96.8%,84.7%,90.3%,68.4%,96.6%,93.8%,99.2%
CCNCCCn1c2c(c3cc(OC)c(OC)cc3c1=O)C(=O)c1cc(OC)cnc1-2,21.1%,17.7%,33.2%,-12.2% (active),0.566% (active),,,-3.55% (active),13.4%
O=C(Nc1ccc(F)cc1)c1cc(-c2ccc(F)cc2F)ccc1O,1.86% (active),5.87% (active),9.89% (active),12%,4.82% (active),-4.42% (active),,15.5%,96.4%
